Results reported in PubChem BioAssay AID1508600 (Functional Genomics Laboratory (NCATS/FGL), 2020).
Hit rate of the full screen: of about 53,000 sequences, about 3,700 (7%) were called active.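 The calls were made as follows: active = gene knockdowns whose robust z-score for IL-1 alpha signal is at least 2 or at most -2, so actives lie on both sides; inactive = the rest.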 Only a selection was taken, and actives are over-represented in it overall.

Assay: Components of the Cytosolic LPS Sensing Pathway: Gene Identification via Genome-wide siRNA Screen;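 also: robust z of the log signal after scaling to non-targeting control siRNA wells of the plate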
Settings: RAW264.7 macrophages, IL-1a HTRF, actives lie on both sides, screened at 100 nM (by protocol), cells primed 5 h with Pam3CSK4 first
Procedure, shortened: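 Read-out: IL-1a HTRF on supernatant, divided by plate negative-control median ×100, log-transformed and converted to robust z-score. Cells were RAW264.7 given 100 nM siRNA, Pam3CSK4-primed 5 hours, then LipidA-transfected 24 hour.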

Sequence | z-score
GGUUAUUUGGAAGUGCUACTT against Esx1 | 2.81 (active)
GCCAAAAGUCGAGCACCUCTT against Lrrc8d | 0.43 (inactive)
CCCUUGAACAUUCUACUCUTT against 1700012A03Rik | -0.955 (inactive)
GCAUCCUUAGUGAUUUCUATT against Slc48a1 | 0.601 (inactive)
GCCAGCAUAAAUAUACUUUTT against Apol10a | -0.0597 (inactive)
CUUAAAGGAAUCCUGGUGGTT against Fam169b | 0.0229 (inactive)
GCGGUUCGCUGUUUGUUUCTT against Zbtb11os1 | 2.54 (active)
GCAUGUAGCCUGGCCUUCUTT against Zfp458 | -0.591 (inactive)
CCGAAAAUGGUUAGGACAUTT against Kynu | 1.44 (inactive)
GGCGAAAUGAACACAAAGCTT against Edf1 | 0.983 (inactive)
CCGGAAGAGCUUGCUUUAUTT against Sgpp2 | 1.19 (inactive)
GGAAGAAUCCACUUUGAACTT against Chil4 | 0.048 (inactive)
GGUUAUUACCCAGUUCACGTT against Pramel1 | -0.668 (inactive)
GGUAUGAGCUGAUCAAGUATT against Slc27a2 | 1.67 (inactive)
CCACUCAUUGUUCAUGGAATT against Olfr1490 | 0.798 (inactive)
GGAUGUGAAUGAGUGUGAGTT against Fbln7 | 0.368 (inactive)
GGCAGUUUGUUAAUGAAUGTT against Pcsk1 | -0.901 (inactive)
GCCUACAUAACCUUAAUAUTT against Slc4a10 | 2.2 (active)
GGAAUUAAAGAGGAACUCCTT against Adamts20 | 0.172 (inactive)
GGACCAUUCUGGCUACUCATT against Ankrd34b | -2.17 (active)
GCGGUAUCCUAGCUGUGAATT against Brsk1 | -0.0667 (inactive)
GUGUAUCCCAGGCUAUCACTT against Vmn1r19 | -1.17 (inactive)
GCGAAUGUAGUGUAUUAUGTT against Prkd1 | 0.259 (inactive)

Sequence | z-score
CCUUCCUACCGGAGAAUGATT against Capn6 | -0.341 (inactive)
GGGCAUUCAGCAGUUACAGTT against Lrriq4 | 0.521 (inactive)
GGAACUGUGAGACUUUUAGTT against Rabgap1 | 0.532 (inactive)
GGCCUUGAUUCAAUUCAACTT against Tgm6 | 0.812 (inactive)
GGCCUUUGGGACAUGUGUGTT against Olfr552 | -2.05 (active)
GGUUUUUGUUGUAAUAGGCTT against Olfr915 | -0.758 (inactive)
GGCCAUUAACCAGUCUAUCTT against Cdhr5 | 0.977 (inactive)
GGACAAGUUUGACUGUUACTT against Als2cl | 0.158 (inactive)
GGAGAUGAUUUUGAACUUCTT against Retreg3 | 2.73 (active)
GCUCUGUGAGCGAAAGUUCTT against Synpo2 | 1.72 (inactive)
GCUGGAUGGAGGCAAAGCATT against C1ql1 | -1.38 (inactive)
GGGACCAUUCUGAAGAUGATT against Acot7 | -1.76 (inactive)
GCAGCAUGCCUGAAUAUUUTT against Prcp | 0.172 (inactive)
GGUGUCGAGAAGCCUCAAATT against Arhgap24 | -0.617 (inactive)
GCCUCUUAGUAGAGACAGUTT against Naa80 | -0.725 (inactive)
GCAUUCAUCAGGGUUGAUUTT against Wdr20 | -2.43 (active)
GCAAUGGAACUAUUAUUCATT against Cd28 | 2.48 (active)
GGACUUGACCCUGUCUUUGTT against Ostm1 | 0.871 (inactive)
GCCAAGACAUCAGAAGGAUTT against Nrxn1 | 0.202 (inactive)
CCAGCUUUGGGAAAUACCGTT against Sertad1 | -2.39 (active)
GGAAGUAUUAAUGUACAACTT against Msmo1 | 0.0519 (inactive)
GGAGUUUGGAAUAAAAAGGTT against Flt3 | -0.173 (inactive)
GGAGAAACCAGCUAAAGGATT against Car9 | -0.235 (inactive)

Sequence | z-score
GGCGACAUGAAAGAAGGCATT against Klk6 | 2.61 (active)
GGUCAGCAUUUGCUAUGAATT against Tmsb15l | -2.02 (active)
CCAAUAAAAGUUGAGAGCUTT against Krt18 | -0.272 (inactive)
GGGCCAAGAAAACCUACACTT against Cyp11b2 | 2.63 (active)
GCACUGUUUGUGCAAACAATT against C130071C03Rik | -2.22 (active)
GGUUUCCUUUAUCAAGAAGTT against Snrnp25 | -0.00388 (inactive)
GGACCUGUCUUCAUUGGAGTT against Ngb | 0.981 (inactive)
GGAACUAAAUAUCCCUAUGTT against Polr3gl | -1.26 (inactive)
GAUGCCUUUUAUGGGUGCATT against Olfr61 | 0.0552 (inactive)
GGUCAAGGCUGUCAAGUUGTT against Wdr45b | -0.13 (inactive)
GCUGAAACUAACAUUUGAUTT against Anxa3 | 0.146 (inactive)
GGAUGACGAAGCCUAUGAUTT against Nacc2 | -1.16 (inactive)
GCUCCAACAAGGCAUAAAATT against Dis3 | -1.71 (inactive)
CGUACAACCUCAAGGUUCUTT against Lag3 | -1.68 (inactive)
GCAGUGAAGUCCAAGUUAGTT against Pold3 | -0.456 (inactive)
GCUCUCACCAUCAGAGAAATT against Trpc4 | -0.12 (inactive)
GGAGCUUCCACAACUCAUATT against Esd | -0.456 (inactive)
GGGACUGGAUCCUUGAUAUTT against Ebi3 | 0.677 (inactive)
ACUCAGUCAUUAAAGAGUGTT against G430095P16Rik | 0.447 (inactive)
CGGAUUCACAAGAACACCUTT against Pramel12 | -0.157 (inactive)
CGGCUCGUACACAUGUGAATT against Creld2 | 0.199 (inactive)
GGAAUCGGUGUAUUCGUUUTT against Sectm1b | 0.593 (inactive)
GGUACUGGAAAUCUGUAUGTT against Nlgn1 | -0.332 (inactive)
